# Structures can show the parent of a compound that is named as a salt.
# System: Neuro-2a
# Assay: neurite formation score, plate-normalized to DMSO control mean 5.04 (score (0-8 scale)); higher = more or longer neurites
# Details: 0.1 µM
# Procedure: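 Neuro-2a mouse neuroblastoma cells in PLL-coated 96-well plates were pre-treated for 1 h in DMEM(+) with each kinase inhibitor at 0.1 µM, then switched to serum-free DMEM(-) with inhibitor to induce neurite outgrowth and fixed about 2-3 h later. Three blinded observers scored neurite formation from 0 (no neurites) to 8 (long neurites on almost all cells).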
row,Compound,neurite formation score
1,COc1cc2ncnc(Nc3cccc(Cl)c3)c2cc1OC,5.54
2,COC(=O)Nc1nc2cc(C(=O)c3cccs3)ccc2[nH]1 [Nocodazole],1.58
3,Cc1cnc(Nc2ccc(OCCN3CCCC3)cc2)nc1Nc1cccc(S(=O)(=O)NC(C)(C)C)c1,3.58
4,O=C1NC(=O)C(c2ccccc2[N+](=O)[O-])=C1Nc1ccc(O)c(Cl)c1,5.21
5,CNC(=O)c1cc(Oc2ccc(NC(=O)Nc3ccc(Cl)c(C(F)(F)F)c3)c(F)c2)ccn1 [Regorafenib],4.88
6,COc1cc(C(=O)NC2CCN(C)CC2)c(F)cc1Nc1ncc2c(n1)N(C1CCCC1)CC(F)(F)C(=O)N2C,5.08
7,O=C(Nc1ccccc1C(=O)NC1CCCCNC1=O)c1cc2ccccc2s1 (configuration not stated),3.75
8,C#Cc1cccc(Nc2ncnc3cc(OC)c(OCCCCCCC(=O)NO)cc23)c1,4.25
9,Cc1nc(Nc2cnn(C3CCNCC3)c2)nc2c1N(C)C(=O)c1cc3ccccc3cc1N2C,4.25
10,CN1CCC(CNc2ccc3ncc(-c4cccc(OC(F)(F)F)c4)n3n2)CC1 [SGI-1776 free base],5.25
11,Nc1nccc(-c2c(-c3ccc(F)cc3)ncn2C2CCCCC2)n1,5.58
12,O=C(Cc1ccc(-c2ccc(OCCN3CCOCC3)cc2)cn1)NCc1ccccc1 [KX2-391 dihydrochloride],0.584
13,O=C(O)CCC(=O)Nc1ccc(Br)cn1 [Bikinin],1.42
14,C[C@H](NC(=O)/C(C#N)=C/c1cccc(Br)n1)c1ccccc1,4.58
15,Oc1ccc2ccccc2c1SSc1c(O)ccc2ccccc12,5.42
16,C[C@@]1(C(=O)Nc2ccc(F)nc2)CCCN1c1nc(Nc2cc(C3CC3)n[nH]2)c2cccn2n1,4.38
17,CC(C)(C)c1nc2c3cc[nH]c(=O)c3c3cc(F)ccc3c2[nH]1 [Pyridone 6],5.25
18,CCN1CCN(Cc2ccc(NC(=O)Nc3ccc(Oc4cc(NC)ncn4)cc3)cc2C(F)(F)F)CC1,2.04
19,"S=C(NCc1ccc2c(c1)OCO2)N1CCN(c2ncnc3c2oc2ccccc23)CC1 [Amuvatinib (MP-470, HPK 56)]",4.92
20,Cc1cnc(Nc2ccc(F)cc2Cl)nc1-c1c[nH]c(C(=O)N[C@H](CO)c2cccc(Cl)c2)c1,4.58
21,CN1CCN(Cc2ccc(-c3cnc4[nH]cc(-c5ccc6[nH]ccc6c5)c4c3)cc2)CC1,4.42
22,O=C(CCCCCCC(=O)Nc1ccc(I)cc1)NO [4-iodo-SAHA],4.42
23,Cc1ccc(NC(=O)c2ccc(CN3CCN(C)CC3)cc2)cc1Nc1nccc(-c2cccnc2)n1 [Imatinib Mesylate (STI571)],4.71
24,COc1ccc(-c2ccc3ncc4c(c3c2)n(-c2ccc(N3CCNCC3)c(C(F)(F)F)c2)c(=O)n4C)cn1,4.92
25,CNc1nc(Nc2cnn(C3CCN(C4COC4)CC3F)c2Cl)ncc1C(F)(F)F (configuration not stated),4.75
26,COc1cc2ncnc(Oc3cccc(NC(=O)Nc4cc(C(C)(C)C(F)(F)F)on4)c3)c2cc1OC,4.71
27,c1cn2cc(-c3ccc4cn[nH]c4c3)nc(Nc3ccc(N4CCOCC4)cc3)c2n1,5.08
